Reference: PubChem BioAssay (NCATS)
Unmarked numbers belong to inactive results. Records with an inconclusive call do not appear. Active and inactive are the calls of the source. Unless noted, calls come from the whole dose curve; as a rule, active = well fitted curve in either direction with a large enough effect (not every such curve was filed as active); inconclusive = small, poorly fitted or top-dose-only effect, or another doubt; inactive = flat fitted curve, though single readings scatter.

Assays:
[1] = biological target: Lysosomal acid glucosylceramidase (Homo sapiens) (UniProt P04062); assay: Glucocerebrosidase-p2 (AID 348; in the data active = potency below about 10 µM; note: potency is the fitted concentration of half-maximal effect); conditions: purified GBA, blue fluorogenic substrate, 40 min
Procedure, shortened: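 Normal human glucocerebrosidase (0.2 nM) with blue fluorogenic substrate (80 uM final) in citrate/phosphate pH 5.9 with 10mM sodium taurocholate, 0.01% tween-20; 40 min RT, NaOH/glycine stop; fluorescence Ex 365/Em 440; AC50 from a titration from 0.6 nM upwards.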

[2] = AP1 Signaling Pathway (AID 357); conditions: ME-180 AP-1-bla reporter, EGF-induced, beta-lactamase ratio, 5 h; at 7.69 µM (top of the series) unless noted;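 note: ME-180 reporter cells stimulated with EGF at its EC50 level; % is set by controls: 0 for no effect and ±100 for the full control effect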
Procedure, shortened: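 Beta-lactamase reporter under AP-1 response element, ME-180 background. Stimulus: EC50 EGF. Compound exposure 5 h, 37 °C. Detection: CCF4, 2.5 h RT, 460/530 nm. Values: AC50 from titration.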

[3] = biological target: Cytochrome P450 1A2 (Homo sapiens) (UniProt P05177); assay: p450-cyp1a2 (AID 410; calls by dose curve; note: potency is the fitted concentration of half-maximal effect;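 for activity change, negative = inhibition: -100% = full effect of reference inhibitor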); conditions: recombinant CYP1A2, luciferin-ME demethylation, luminescence; series mostly up to 11.4 µM
Procedure, shortened: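 Read-out is luminescence from luciferin produced by CYP1A2 demethylation of Luciferin-ME (100uM, at Km). Detection reagent stopped the 60 min NADPH-dependent reaction; signals were normalized to 57 uM furafylline.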

[4] = NFAT Signaling Pathway (AID 444); conditions: Jurkat NFAT-bla M1, carbachol, beta-lactamase ratio, 5 h; at 7.69 µM (top of the series) unless noted;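 note: carbachol stimulus at about its EC50 of 1 µM final; % is set by controls: 0 for no effect and ±100 for the full control effect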
Procedure, shortened: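 Read-out: CCF4 FRET ratio (460 nm/530 nm) after 1 h RT dye loading, used for %activity and AC50 from titration series. Cells: Jurkat NFAT-β-lactamase/M1 line, treated with compound plus 1 uM carbachol for 5 h, 37 °C.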

[5] = Stat Signaling Pathway (AID 446); conditions: ME-180 (cervical carcinoma) SIE beta-lactamase reporter, IL-6 stimulated, 5 h; at 7.69 µM (top of the series) unless noted;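 note: ME-180 cervical cancer cells given 40 pM IL-6 alongside compound; SIE-controlled beta-lactamase reporter measured as 460/530 nm FRET emission ratio; % is set by controls: 0 for no effect and ±100 for the full control effect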
Procedure, shortened: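 FRET read-out (405 nm excitation, 460/530 nm emission) of a beta-lactamase reporter under a STAT-inducible element in ME-180 cervical carcinoma cells. Cells with compound receive 40 pM IL-6 for 5 h. Values are normalised to AC90 stimulation and AC90 JAK-inhibitor controls.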

[6] = biological target: Glucocorticoid receptor (Homo sapiens) (UniProt P04150); assay: GR-GFP Redistribution (AID 450;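 active = compounds whose dose series gives a full or clear partial fitted curve of increased nuclear translocation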; note: potency is the fitted concentration of half-maximal effect); conditions: U2OS GR-GFP nuclear translocation, laser cytometry, 2 h
[7] = biological target: Glucocorticoid receptor (Homo sapiens) (UniProt P04150); assay: GR-EFC Redistribution (AID 451; calls by dose curve; note: potency is the fitted concentration of half-maximal effect); conditions: CHO-K1 GR-EFC translocation, beta-gal luminescence, 2 h
Procedure, shortened: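 Translocation of GR-ED fusion to nuclear EA restores b-gal, read by luminescence after 1 h room-temperature detection. Engineered CHO-K1 biosensor cells, 1,000/well, exposed 2 h at 37 C to titrations up to 46 uM final.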

[8] = biological target: Mitogen-activated protein kinase 10 (Mus musculus) (UniProt Q61831); assay: JNK3 AlphaScreen Assay (AID 530); conditions: JNK3 lysate, c-Jun phosphorylation; series mostly up to 11.4 µM;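 note: kinase came from lysate of stimulated human HepG2 cells; signal reports phosphorylation of biotinylated GST-cJun 1-79 at Ser73 with 10 µM ATP; % is set by controls: 0 for no effect and ±100 for the full control effect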
Procedure, shortened: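 Kinase buffer: 20 mM Tris-HCl pH 7.6, 10 mM MgCl2, 1 mM DTT, 0.1 mM Na3VO4, 0.01% Tween-20; ATP 10 uM. Substrate biotin-GST-cJun(1-79), enzyme from activated HepG2 lysates. Detection by Ser73 phospho-antibody AlphaScreen.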

[9] = biological target: 3',5'-cyclic-AMP phosphodiesterase 4B (Homo sapiens) (UniProt Q07343); assay: qHTS Assay for Inhibitors of PDE-IV (AID 607; active = well fitted activation curve with a large enough effect in the main read-out, with a control signal flat, not every such curve was filed as active; note: % of control where 0% means no effect); conditions: HEK293 ACTOne CNG channel cells, membrane potential fluorescence; series mostly up to 22.9 µM
Procedure, shortened: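 Cell-based read-out of cAMP via a modified cyclic nucleotide-gated channel and membrane potential dye (535/590 nm) in HEK293 cells expressing PDE4 endogenously. Compounds tested up to 22.9 uM final; 100 uM RO 20-1724 reference.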

[10] = biological target: Cytochrome P450 2C9 (Homo sapiens) (UniProt P11712); assay: qHTS Assay for Inhibitors and Substrates of Cytochrome P450 2C9 (AID 883; active = well fitted inhibition curve with a large enough effect; note: % is set by controls: 0 for no effect and ±100 for the full control effect; nearly all actives have a fitted effect of over 60% in size); conditions: recombinant CYP2C9, luciferin-H luminescence, 60 min; series mostly up to 11.4 µM
Procedure, shortened: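 Inhibition of CYP2C9 is scored as loss of luminescence, with 57uM sulphaphenazole defining 100% inhibition. Substrate Luciferin-H is used at 100uM, equal to its KM; enzyme at 10nM in 25mM KPO4, 60 min at 37C with NADPH regeneration.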

Chain of Cytochrome P450 1A2 (Homo sapiens) (P05177 whole entry, looked up): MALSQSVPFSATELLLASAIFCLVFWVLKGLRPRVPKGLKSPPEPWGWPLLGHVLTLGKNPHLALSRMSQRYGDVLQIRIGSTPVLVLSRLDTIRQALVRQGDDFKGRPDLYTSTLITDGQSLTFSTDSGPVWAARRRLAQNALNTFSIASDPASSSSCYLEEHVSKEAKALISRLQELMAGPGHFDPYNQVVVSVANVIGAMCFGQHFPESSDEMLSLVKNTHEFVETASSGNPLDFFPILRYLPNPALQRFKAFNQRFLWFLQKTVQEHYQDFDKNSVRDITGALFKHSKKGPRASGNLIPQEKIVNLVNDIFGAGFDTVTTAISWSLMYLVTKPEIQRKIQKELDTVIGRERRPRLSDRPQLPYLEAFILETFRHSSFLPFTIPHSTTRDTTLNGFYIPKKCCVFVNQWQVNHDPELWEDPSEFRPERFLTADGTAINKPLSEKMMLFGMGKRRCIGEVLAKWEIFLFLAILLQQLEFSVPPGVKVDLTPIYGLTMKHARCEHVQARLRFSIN
Chain of 3',5'-cyclic-AMP phosphodiesterase 4B (Homo sapiens) (Q07343 whole entry, looked up): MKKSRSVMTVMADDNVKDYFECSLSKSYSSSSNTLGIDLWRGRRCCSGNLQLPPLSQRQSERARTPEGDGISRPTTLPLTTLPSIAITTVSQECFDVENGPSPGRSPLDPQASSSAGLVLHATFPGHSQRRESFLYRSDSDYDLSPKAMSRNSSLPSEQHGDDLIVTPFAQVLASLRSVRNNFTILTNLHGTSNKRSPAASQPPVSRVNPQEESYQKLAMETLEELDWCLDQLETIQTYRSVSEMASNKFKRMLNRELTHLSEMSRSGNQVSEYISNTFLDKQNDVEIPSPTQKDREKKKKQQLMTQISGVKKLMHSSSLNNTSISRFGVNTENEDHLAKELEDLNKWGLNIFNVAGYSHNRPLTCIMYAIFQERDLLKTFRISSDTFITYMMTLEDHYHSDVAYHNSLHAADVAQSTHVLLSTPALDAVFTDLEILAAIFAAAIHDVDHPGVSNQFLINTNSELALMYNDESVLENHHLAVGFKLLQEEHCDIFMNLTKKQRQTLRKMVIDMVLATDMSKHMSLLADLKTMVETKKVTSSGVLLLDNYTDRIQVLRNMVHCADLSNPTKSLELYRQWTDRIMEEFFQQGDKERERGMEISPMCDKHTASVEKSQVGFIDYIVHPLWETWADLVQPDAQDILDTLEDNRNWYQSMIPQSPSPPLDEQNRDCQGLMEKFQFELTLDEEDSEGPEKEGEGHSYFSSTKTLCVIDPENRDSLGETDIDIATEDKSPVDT
Chain of Glucocorticoid receptor (Homo sapiens) (P04150 whole entry, looked up, the tested form may be a part): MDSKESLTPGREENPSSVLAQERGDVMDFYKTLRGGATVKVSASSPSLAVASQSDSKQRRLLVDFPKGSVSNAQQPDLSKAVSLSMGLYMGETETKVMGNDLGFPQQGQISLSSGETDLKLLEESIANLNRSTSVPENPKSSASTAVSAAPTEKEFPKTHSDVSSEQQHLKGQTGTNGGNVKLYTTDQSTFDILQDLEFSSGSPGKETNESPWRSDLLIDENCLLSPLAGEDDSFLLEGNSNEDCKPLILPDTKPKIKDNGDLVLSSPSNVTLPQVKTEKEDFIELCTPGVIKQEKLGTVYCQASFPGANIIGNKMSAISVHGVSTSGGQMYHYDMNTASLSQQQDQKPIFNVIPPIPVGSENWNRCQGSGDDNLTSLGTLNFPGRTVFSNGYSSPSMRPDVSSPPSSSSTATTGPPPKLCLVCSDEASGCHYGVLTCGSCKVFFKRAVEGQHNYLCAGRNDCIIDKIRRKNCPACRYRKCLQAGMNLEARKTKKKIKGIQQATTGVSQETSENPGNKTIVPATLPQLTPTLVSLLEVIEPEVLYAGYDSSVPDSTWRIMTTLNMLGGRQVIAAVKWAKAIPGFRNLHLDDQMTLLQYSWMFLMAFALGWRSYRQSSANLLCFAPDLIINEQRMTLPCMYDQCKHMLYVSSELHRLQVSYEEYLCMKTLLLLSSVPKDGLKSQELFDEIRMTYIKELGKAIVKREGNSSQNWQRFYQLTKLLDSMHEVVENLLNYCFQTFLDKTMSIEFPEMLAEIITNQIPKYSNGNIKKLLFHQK
Chain of Lysosomal acid glucosylceramidase (Homo sapiens) (P04062 whole entry, looked up): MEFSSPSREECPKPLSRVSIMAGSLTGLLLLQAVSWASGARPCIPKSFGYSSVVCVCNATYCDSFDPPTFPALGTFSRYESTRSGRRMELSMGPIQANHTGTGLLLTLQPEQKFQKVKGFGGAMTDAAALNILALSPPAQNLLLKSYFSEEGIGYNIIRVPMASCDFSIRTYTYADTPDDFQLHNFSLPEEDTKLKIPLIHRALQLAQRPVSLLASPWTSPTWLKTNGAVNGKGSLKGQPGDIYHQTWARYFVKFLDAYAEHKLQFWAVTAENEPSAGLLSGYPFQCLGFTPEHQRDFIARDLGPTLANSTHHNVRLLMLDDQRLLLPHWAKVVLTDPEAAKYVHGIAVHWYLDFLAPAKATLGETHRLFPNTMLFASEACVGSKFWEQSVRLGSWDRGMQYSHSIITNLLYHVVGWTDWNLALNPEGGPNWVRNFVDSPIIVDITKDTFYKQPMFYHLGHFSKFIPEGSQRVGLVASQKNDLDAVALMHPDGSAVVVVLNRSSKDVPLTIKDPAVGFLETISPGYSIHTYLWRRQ
Chain of Cytochrome P450 2C9 (Homo sapiens) (P11712 whole entry, looked up): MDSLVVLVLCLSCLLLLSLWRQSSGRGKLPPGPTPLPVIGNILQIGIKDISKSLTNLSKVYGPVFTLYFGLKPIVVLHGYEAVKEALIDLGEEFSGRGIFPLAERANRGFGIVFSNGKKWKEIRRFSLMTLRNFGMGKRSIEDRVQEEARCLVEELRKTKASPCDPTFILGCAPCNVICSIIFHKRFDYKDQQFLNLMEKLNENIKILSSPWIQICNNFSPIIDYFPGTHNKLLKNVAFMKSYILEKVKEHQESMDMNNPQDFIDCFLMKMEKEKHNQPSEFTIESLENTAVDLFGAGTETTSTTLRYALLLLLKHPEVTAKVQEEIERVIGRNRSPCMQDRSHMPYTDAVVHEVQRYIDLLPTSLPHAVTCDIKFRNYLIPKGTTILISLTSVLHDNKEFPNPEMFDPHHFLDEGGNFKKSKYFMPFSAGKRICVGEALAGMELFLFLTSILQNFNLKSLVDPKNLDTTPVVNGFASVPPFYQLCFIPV

SMILES | Potency [1] | activity change, negative = inhibition [2] | activity change, negative = inhibition [3] | activity change, negative = inhibition [4] | activity, negative = inhibition [5] | Potency [6] | Potency [7] | Potency [8] | Potency [9] | Potency [3] | Potency [10]
CC(=O)[C@]1(O)CC[C@@H]2[C@H]3C[C@@H](C)C4=CC(=O)CC[C@@]4(C)[C@H]3[C@@H](O)C[C@]21C | > 11.4 µM | -0.0488% | -2% [at 2.29 µM] | 16.8% | -9.62% | < 2.95e-05 µM (active) | 0.0236 µM (active) | inactive | inactive | – | –
Cn1c(=O)c2c(ncn2CN2CCN(Cn3cnc4c3c(=O)n(C)c(=O)n4C)CC2)n(C)c1=O | > 11.4 µM | -1.04% | -18.2% [at 2.29 µM] | 7.2% | 2.15% | > 46 µM | > 9.22 µM | inactive | inactive | – | –
C[C@@](O)(CNS(=O)(=O)c1ccccc1)c1ccccc1 | > 11.4 µM | 0.078% | – | 3.96% | -0.864% | > 46 µM | > 9.22 µM | inactive | inactive | inactive | –
Cc1c(Cl)c(S(N)(=O)=O)cc2c1=NC=NS=2(=O)O | > 11.4 µM | -1% | -9.6% [at 2.29 µM] | 4.9% | 1.77% | > 46 µM | > 9.22 µM | inactive | inactive | – | inactive
Cc1ccc(/C(C#N)=C/c2cccc([N+](=O)[O-])c2)cc1 | > 11.4 µM | 15.2% | – | -0.124% | 11.8% | > 46 µM | > 9.22 µM | inactive | inactive | 3.98 µM (active) | –
CCOC(=O)CCCN | > 11.4 µM | -4.22% | – | 2.34% | 8.34% | > 46 µM | > 9.22 µM | inactive | inactive | 6.31 µM (active) | –
CC[C@H](CN(C)C)C(=O)c1ccco1 | > 11.4 µM | 3.81% | – | -14.2% | -1.8% | > 46 µM | > 9.22 µM | inactive | inactive | inactive | –
Cc1[nH]c2ccccc2c1-c1cc(-c2cc(-c3c(C)[nH]c4ccccc34)on2)no1 | > 11.4 µM | 5.07% | – | -7.58% | -1.93% | > 46 µM | > 9.22 µM | inactive | inactive | 0.398 µM (active) | inactive
C[C@@]12CC[C@@H]3[C@H](CCC4=CC(=O)CC[C@]43C)[C@@H]1CC[C@@H]2C(=O)COS(=O)(=O)c1ccc(Br)cc1 | > 11.4 µM | -0.601% | – | 19% | -0.203% | 0.793 µM (active) | > 9.22 µM | inactive | inactive | inactive | –
C[N+](C)(C)CCCSc1nc2ccccc2[nH]1 | > 11.4 µM | -2.62% | – | -15.2% | -0.948% | > 46 µM | > 9.22 µM | inactive | inactive | inactive | –
CCOC(=O)[C@]1(CC(=O)O)CCCC1=O | > 11.4 µM | -0.0726% | – | -7.19% | -19.1% | > 46 µM | > 9.22 µM | inactive | inactive | inactive | –
O=C(O)CCCSc1nc2ccccc2s1 | > 11.4 µM | 1.43% | – | -19.5% | 4.62% | > 46 µM | > 9.22 µM | inactive | inactive | inactive | –
Nc1cc(C(=O)O)[nH]c(=O)n1 | > 11.4 µM | 3.6% | – | 8.92% | 13.8% | > 46 µM | > 9.22 µM | inactive | inactive | inactive | –
Fc1cccc(CSc2ncnc3c2ncn3[C@H]2CCCS2)c1 | > 11.4 µM | -5.08% | – | -2.58% | 3.04% | > 46 µM | > 9.22 µM | inactive | inactive | 0.501 µM (active) | –
O=C(O)CCC(=O)Nc1ccc2ccccc2c1 | > 11.4 µM | -0.421% | – | 4.48% | 8.45% | > 46 µM | > 9.22 µM | inactive | inactive | 0.0631 µM (active) | –
